According to ChEMBL document CHEMBL3433997, “St. Jude Leishmania screening dataset” (2016):

Target: Hexose transporter 1 (Plasmodium falciparum) (UniProt O97467)
Assay: ST_JUDE_LEISH: Cytotoxicity at 2uM final concentration against transgenic Leishmania Mexicana promastigotes LmPfHT that are glucose transport deficient and complemented with the Plasmodium falciparum hexose transporter. Activity is measured by DNA content using SYBR green in vitro
Format: functional

Row | Compound | inhibition [%]
1 | CCOc1ccc2[nH]c(C)cc(=NN=Cc3cccnc3)c2c1 | 6.06
2 | Cc1ccc2nc3ccccc3c(NCCN3CCN(C)CC3)c2c1 | 50.6
3 | COc1cc(NC(=O)c2cccs2)c(C(=O)NCc2ccc(C)cc2)cc1OC | 4.22
4 | COc1cccc(NC(=O)NC2CCN(c3ccnc(Nc4cc(OC)c(OC)c(OC)c4)n3)C2)c1 (stereo not given) | -1.6
5 | COCCNc1nc(N2CCC(CNC(=O)c3ccc(-c4ccc(C(=O)N(C)C)cc4C)cc3)CC2)nc2cc(OC)c(OC)cc12 | 1.09
6 | Cc1[nH]c(C)c(-c2ccc(-c3ccc(OC(F)(F)F)cc3)nc2)c(=O)c1Br | 8.43
7 | COc1ccc(OCc2ccccn2)c(C2CCN(CCCCNC(=O)c3ccc(NC(=O)c4ccc(Cl)cc4)cc3)CC2)c1 | -4.32
8 | CCCCOc1ccc(N2C(N)=NC(N)=NC2(C)C)cc1 | 1.89
9 | C[C@H](Cc1ccc(CCc2ccc(C[C@@H](C)NC[C@H](O)c3cccc(Cl)c3)cc2)cc1)NC[C@H](O)c1cccc(Cl)c1 | 10.7
10 | COc1ccccc1N(C)CCNc1cc(C)nc(Nc2ccccc2)n1 | 8.65
11 | COc1ccc(C(=O)Nc2cc(Cl)c3c(c2)C2CCCN2CC3)cc1C(F)(F)F (stereo not given) | 2.02
12 | CC(=O)c1ccc(Nc2c(C(N)=O)cnc3cc(-c4c(C)noc4C)ccc23)cc1 | 6.39
13 | CCn1c(C(C)C)cc2c3c(N)nc(N)nc3ccc21 | 61.1
14 | N#Cc1ccc(-c2ccc(C(=O)NCCCCN3CCC(c4cn(CCO)c5ccccc45)CC3)cc2)cc1 | -0.13
15 | COc1ccc(C(C(=O)NC2CCN(C[C@H](O)c3ccnc4ccc(OC)cc34)CC2)N2CCc3ccccc3C2)cc1 (stereo not given in full) | 2.33
